Screening data (PubChem)
Sampled rows, rich in hits. Any-hit rate of the full collection: about 3.6%.
Pf apPOL inh: Pf-apPOL inhibitors, biochemical, fluorescence; actives 0.25% (n = 210,000); Plasmodium falciparum apicoplast DNA polymerase (apPOL); inhibition, % at 10 µM; Recombinant Pf-apPOL, molecular beacon fluorescence, 1.5 h
mHTT CaM bind: mutant huntingtin-calmodulin interaction inhibitors – biochemical, AlphaScreen, primary screen; P42858; AlphaScreen His-mHTT/GST-CaM binding, luminescence; inhibition, % at 15 µM; actives 3.6% (n = 190,000)
A number is an active result. Rule as the data show it: active = inhibition above about 50%; inactive = the rest.

Screening Cc1cccc(-n2c(-c3cccnc3)nc3ccccc3c2=O)c1 returned Pf apPOL inh inactive and mHTT CaM bind 100.
Nc1ccc([N+](=O)[O-])c2nonc12 was read as mHTT CaM bind 53.
COc1cc(/C=C/[N+](=O)[O-])cc(I)c1OCc1ccccc1 was read as Pf apPOL inh inactive and mHTT CaM bind inactive.
`CC12CN3CC(C)(CN(C1)C3c1ccccn1)C2O` (stereo unspecified) gave Pf apPOL inh inactive and mHTT CaM bind 100.
CCc1ccc(CN2CCN(CC)CC2)cc1 was read as Pf apPOL inh inactive and mHTT CaM bind inactive.
`COc1cc(/C=C/[N+](=O)[O-])cc(I)c1O` gave Pf apPOL inh inactive and mHTT CaM bind 52.
`Cc1cccc(-n2c(/C=C/c3ccc([N+](=O)[O-])cc3)nc3ccccc3c2=O)c1` gave Pf apPOL inh inactive and mHTT CaM bind inactive.
Screening Cc1c(C#N)c(N)n(CC2CCCO2)c1C (stereo unspecified) returned mHTT CaM bind inactive.
COc1cc(/C=C/[N+](=O)[O-])cc(Br)c1O was read as Pf apPOL inh inactive and mHTT CaM bind 52.
Screening CN1CCN(Cc2cccc(Cl)c2)CC1 returned Pf apPOL inh inactive and mHTT CaM bind inactive.
O=C(COc1cccc(Cl)c1)N1CCCN(C2CCN(Cc3ccccc3)C2=O)CC1 (stereo unspecified) was read as Pf apPOL inh inactive and mHTT CaM bind 75.2.
Screening Cc1ccc(CN2CCN(CCO)CC2)cc1 returned Pf apPOL inh inactive and mHTT CaM bind inactive.
Screening O=C(O)C1Nc2c(F)cccc2C2C(Cl)C(Sc3ccccc3[N+](=O)[O-])CC12 (stereo unspecified) returned Pf apPOL inh inactive and mHTT CaM bind 68.
Screening COc1cc(/C=C(\C)[N+](=O)[O-])cc(Br)c1O returned Pf apPOL inh inactive and mHTT CaM bind inactive.
For COc1ccc(CN2CCN(c3cccc(Cl)c3)CC2)cc1O the results were Pf apPOL inh inactive and mHTT CaM bind inactive.
`O=P(Nc1ccccc1I)(Oc1ccccc1)Oc1ccccc1` gave Pf apPOL inh inactive and mHTT CaM bind inactive.
For CCCc1c(C)c2cc3c(C)c(C)oc3cc2oc1=O the results were Pf apPOL inh inactive and mHTT CaM bind inactive.
O=C1CN=C(c2ccccc2Br)c2cc(Cl)ccc2N1 was read as Pf apPOL inh inactive and mHTT CaM bind inactive.
Screening Cc1cc(C(=O)N2CC3CC(C2)c2cccc(=O)n2C3)c(C)o1 (stereo unspecified) returned Pf apPOL inh inactive and mHTT CaM bind inactive.
CC1=Nc2ccccc2C1=Cc1c(O)[nH]c(=O)[nH]c1=O was read as Pf apPOL inh inactive and mHTT CaM bind 54.0.
Screening O=C(CN1CCN(c2ccc(F)cc2)CC1)Nc1ccc(Cl)cc1C(=O)c1ccccc1 returned Pf apPOL inh inactive and mHTT CaM bind 72.
`CCCn1nc(C)c(C=O)c1C` gave mHTT CaM bind inactive.
CCOc1ccc2nc(Sc3ccc(C=C4C(=O)NC(=O)NC4=O)o3)sc2c1 was read as Pf apPOL inh inactive and mHTT CaM bind inactive.
O=c1ccsn1-c1cccc(Cl)c1F was read as Pf apPOL inh 93.
`COc1ccc2c(c1)C1(CCN(C(=O)C3CCC3)C1)C(=O)N2` (stereo unspecified) gave Pf apPOL inh inactive and mHTT CaM bind inactive.
Screening O=C(CCN1CCOCC1)Nc1ccc(Br)cc1C(=O)c1ccccc1 returned Pf apPOL inh inactive and mHTT CaM bind 80.6.
O=c1c2ccccc2nc(/C=C/c2ccc([N+](=O)[O-])o2)n1-c1ccccc1O was read as Pf apPOL inh inactive and mHTT CaM bind inactive.
O=[N+]([O-])c1c(Br)c([N+](=O)[O-])c2n[nH]nc2c1Br was read as Pf apPOL inh inactive and mHTT CaM bind 88.
CC1N=C(c2ccccc2)c2ccccc2N(CC(=O)Nc2cccc(Cl)c2)C1=O (stereo unspecified) was read as Pf apPOL inh inactive and mHTT CaM bind inactive.
CC(=O)N1N=C2C3CCN(CC3)C2C1c1cc(C)cc(C)c1 (stereo unspecified) was read as Pf apPOL inh inactive and mHTT CaM bind inactive.
Screening O=[N+]([O-])c1cc(-c2cc([N+](=O)[O-])[nH]n2)n[nH]1 returned mHTT CaM bind inactive.
For Cc1ccc(-c2nc3ccccc3c(=O)n2-c2cccnc2)cc1 the results were Pf apPOL inh inactive and mHTT CaM bind inactive.
Screening Cc1ccc(C2=NCC(=O)Nc3ccc(Br)cc32)cc1 returned Pf apPOL inh inactive and mHTT CaM bind 97.
For CCN1C(=O)NC(=O)/C(=C/c2cn(CC(=O)NCCOC)c3ccccc23)C1=O the results were Pf apPOL inh inactive and mHTT CaM bind inactive.
